In the supplement of paper PMC11732987, “Enantioselective OTUD7B fragment discovery through chemoproteomics screening and high-throughput optimisation” (Communications Chemistry, 2025):

What was measured:
Experiment in all cases: log2 ratio of Biotin-Ahx-Ub-VS probe labelling (fragment/DMSO); higher = less target engagement (more negative = stronger competition), active = hit call of the paper (q ≤ 0.05, log2 ratio ≤ -1)
Conditions in all cases: compound concentration: 200 uM; treatment time: 3 h
USP19 = target: T1, USP19 (UniProt O94966)
T1 sequence (whole entry): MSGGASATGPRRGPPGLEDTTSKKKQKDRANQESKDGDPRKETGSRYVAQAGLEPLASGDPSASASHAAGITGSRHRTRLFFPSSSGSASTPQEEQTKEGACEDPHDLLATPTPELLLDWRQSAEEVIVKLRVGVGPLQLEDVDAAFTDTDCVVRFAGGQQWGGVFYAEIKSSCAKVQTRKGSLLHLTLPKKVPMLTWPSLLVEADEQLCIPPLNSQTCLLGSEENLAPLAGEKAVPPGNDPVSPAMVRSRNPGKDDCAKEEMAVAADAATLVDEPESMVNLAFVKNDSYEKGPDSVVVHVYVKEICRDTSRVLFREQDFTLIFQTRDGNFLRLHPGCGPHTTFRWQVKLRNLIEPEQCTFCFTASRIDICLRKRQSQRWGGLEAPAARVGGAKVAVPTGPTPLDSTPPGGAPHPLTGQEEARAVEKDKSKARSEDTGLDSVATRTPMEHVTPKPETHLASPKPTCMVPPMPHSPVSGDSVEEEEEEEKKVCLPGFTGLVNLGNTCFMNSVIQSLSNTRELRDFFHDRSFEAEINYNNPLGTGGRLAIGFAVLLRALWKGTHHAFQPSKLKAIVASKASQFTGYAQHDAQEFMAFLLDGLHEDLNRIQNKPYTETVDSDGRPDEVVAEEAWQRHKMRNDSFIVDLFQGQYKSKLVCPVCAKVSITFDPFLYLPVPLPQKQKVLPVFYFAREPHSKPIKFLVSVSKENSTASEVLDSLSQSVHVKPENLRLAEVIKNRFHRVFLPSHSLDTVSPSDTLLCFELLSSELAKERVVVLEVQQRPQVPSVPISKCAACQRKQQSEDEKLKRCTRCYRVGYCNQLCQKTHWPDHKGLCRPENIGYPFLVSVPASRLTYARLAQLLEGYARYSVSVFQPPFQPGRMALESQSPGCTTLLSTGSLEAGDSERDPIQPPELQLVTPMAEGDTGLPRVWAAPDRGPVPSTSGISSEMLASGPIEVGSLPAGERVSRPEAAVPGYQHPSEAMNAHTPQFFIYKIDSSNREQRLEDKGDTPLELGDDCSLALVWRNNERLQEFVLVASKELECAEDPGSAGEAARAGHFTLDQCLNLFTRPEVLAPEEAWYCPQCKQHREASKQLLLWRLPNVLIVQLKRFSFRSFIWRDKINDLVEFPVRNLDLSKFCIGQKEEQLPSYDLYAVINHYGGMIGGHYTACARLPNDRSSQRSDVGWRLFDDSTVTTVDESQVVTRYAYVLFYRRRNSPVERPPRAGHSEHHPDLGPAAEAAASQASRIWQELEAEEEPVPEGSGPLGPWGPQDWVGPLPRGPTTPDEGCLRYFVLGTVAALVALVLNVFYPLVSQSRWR
How it was run: (§1)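 Triplicate samples of HEK293T lysate, 495 µg each, received fragment at 200 µM or vehicle for 3 h, followed by Biotin-Ahx-Ub-VS (0.5 µM final) for 1 h. After NeutrAvidin enrichment of labelled DUBs and LysC/trypsin digestion, peptides were run by diaPASEF LC-MS/MS. The values are average log2 fragment/vehicle ratios from global-median-normalised Spectronaut label-free quantities, tested by unpaired t-test on proteins having ≥2 unique peptides.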

USP24 = USP24 (UniProt Q9UPU5)
Chain of USP24 (Q9UPU5 whole entry): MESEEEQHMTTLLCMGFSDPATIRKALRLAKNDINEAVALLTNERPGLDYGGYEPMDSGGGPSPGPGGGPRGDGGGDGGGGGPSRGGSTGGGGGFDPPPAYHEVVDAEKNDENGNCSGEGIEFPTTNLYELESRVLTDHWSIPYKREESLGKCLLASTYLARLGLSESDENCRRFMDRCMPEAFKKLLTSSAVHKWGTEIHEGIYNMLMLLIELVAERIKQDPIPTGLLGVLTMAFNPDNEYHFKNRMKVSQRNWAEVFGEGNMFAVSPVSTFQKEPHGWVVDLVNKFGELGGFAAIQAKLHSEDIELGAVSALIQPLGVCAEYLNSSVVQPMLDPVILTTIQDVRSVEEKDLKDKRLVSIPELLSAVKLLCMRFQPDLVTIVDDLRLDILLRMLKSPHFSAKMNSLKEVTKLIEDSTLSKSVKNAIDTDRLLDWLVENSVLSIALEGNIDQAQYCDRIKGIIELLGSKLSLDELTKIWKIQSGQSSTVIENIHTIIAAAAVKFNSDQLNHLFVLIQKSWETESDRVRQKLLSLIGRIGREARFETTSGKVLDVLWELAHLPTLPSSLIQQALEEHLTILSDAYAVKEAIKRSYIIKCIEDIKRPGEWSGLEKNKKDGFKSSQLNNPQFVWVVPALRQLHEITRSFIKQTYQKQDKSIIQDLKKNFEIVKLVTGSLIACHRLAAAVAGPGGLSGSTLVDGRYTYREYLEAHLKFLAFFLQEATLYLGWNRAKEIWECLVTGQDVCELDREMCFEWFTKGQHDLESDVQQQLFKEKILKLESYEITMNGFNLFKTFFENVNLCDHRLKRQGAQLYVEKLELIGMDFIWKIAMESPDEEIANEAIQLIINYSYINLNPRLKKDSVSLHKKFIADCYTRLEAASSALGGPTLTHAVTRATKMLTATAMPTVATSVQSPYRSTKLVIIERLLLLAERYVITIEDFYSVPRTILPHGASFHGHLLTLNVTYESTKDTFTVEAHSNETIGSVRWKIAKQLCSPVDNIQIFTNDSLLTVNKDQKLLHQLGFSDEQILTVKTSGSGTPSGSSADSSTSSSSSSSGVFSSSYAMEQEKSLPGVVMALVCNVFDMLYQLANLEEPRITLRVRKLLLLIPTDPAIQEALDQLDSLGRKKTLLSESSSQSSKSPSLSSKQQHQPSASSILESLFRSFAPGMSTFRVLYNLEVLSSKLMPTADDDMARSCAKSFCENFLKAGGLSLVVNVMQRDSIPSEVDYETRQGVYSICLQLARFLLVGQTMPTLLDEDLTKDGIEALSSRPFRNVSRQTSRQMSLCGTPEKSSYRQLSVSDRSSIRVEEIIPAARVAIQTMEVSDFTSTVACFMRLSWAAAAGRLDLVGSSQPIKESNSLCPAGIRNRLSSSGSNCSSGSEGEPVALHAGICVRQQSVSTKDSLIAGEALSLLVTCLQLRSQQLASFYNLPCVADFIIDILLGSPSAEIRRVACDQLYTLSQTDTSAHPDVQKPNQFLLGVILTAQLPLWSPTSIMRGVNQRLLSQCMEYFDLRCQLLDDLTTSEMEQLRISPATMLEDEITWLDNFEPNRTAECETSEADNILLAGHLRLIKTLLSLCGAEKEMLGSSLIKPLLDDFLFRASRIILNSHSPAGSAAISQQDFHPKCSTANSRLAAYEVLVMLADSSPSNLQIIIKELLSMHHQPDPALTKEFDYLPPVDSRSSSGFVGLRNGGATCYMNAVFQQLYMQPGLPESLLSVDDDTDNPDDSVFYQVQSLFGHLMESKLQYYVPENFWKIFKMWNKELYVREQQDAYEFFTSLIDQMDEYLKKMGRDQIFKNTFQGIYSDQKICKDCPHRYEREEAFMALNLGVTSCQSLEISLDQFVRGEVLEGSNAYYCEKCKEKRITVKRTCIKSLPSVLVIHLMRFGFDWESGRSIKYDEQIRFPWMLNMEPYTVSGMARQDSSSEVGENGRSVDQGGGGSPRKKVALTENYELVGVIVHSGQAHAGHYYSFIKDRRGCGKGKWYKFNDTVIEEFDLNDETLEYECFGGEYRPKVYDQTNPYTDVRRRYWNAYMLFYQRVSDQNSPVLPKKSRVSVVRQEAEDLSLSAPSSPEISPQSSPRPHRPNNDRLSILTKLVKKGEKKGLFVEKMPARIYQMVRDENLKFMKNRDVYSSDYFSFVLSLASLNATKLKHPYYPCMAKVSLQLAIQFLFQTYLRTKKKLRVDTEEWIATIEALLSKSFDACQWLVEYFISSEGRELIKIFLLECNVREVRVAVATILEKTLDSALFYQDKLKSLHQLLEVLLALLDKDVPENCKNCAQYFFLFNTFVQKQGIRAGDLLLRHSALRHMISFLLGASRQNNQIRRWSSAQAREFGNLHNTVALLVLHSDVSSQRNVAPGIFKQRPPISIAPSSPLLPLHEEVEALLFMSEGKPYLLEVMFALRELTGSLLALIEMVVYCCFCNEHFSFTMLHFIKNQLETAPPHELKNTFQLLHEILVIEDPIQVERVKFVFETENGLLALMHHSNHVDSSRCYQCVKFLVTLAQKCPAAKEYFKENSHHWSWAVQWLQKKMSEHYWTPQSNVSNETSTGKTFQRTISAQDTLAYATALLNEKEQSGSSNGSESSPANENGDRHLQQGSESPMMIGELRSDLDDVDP
How it was run: as §1

USP25 = target: T2, USP25 (UniProt Q9UHP3)
T2 sequence (whole entry): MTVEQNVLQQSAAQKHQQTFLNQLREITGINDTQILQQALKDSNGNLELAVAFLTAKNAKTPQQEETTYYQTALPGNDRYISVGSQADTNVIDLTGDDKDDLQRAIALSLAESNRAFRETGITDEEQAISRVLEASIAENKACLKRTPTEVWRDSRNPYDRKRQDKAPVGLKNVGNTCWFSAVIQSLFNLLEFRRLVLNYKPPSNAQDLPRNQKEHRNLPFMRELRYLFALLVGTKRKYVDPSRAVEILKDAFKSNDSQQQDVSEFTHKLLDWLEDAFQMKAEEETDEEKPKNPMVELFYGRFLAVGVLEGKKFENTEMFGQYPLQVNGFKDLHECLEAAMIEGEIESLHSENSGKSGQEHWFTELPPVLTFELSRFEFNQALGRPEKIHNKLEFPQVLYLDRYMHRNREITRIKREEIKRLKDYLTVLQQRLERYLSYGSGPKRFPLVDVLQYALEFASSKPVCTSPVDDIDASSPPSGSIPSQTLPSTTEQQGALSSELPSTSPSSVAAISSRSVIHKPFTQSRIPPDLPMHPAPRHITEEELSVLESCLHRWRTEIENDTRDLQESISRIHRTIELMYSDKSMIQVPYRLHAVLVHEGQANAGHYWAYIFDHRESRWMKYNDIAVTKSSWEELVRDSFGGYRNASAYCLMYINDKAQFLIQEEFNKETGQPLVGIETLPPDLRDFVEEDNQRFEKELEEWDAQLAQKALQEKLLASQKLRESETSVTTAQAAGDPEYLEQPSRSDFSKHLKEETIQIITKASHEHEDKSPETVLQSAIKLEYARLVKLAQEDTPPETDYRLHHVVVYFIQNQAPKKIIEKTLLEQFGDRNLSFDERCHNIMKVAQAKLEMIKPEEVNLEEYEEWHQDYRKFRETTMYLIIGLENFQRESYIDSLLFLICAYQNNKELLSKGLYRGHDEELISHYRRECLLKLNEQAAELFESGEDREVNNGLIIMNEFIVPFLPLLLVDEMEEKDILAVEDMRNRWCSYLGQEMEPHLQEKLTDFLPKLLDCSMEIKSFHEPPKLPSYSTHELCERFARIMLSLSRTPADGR
How it was run: as §1

USP28 = target: T3, USP28 (UniProt Q96RU2)
T3 sequence (whole entry): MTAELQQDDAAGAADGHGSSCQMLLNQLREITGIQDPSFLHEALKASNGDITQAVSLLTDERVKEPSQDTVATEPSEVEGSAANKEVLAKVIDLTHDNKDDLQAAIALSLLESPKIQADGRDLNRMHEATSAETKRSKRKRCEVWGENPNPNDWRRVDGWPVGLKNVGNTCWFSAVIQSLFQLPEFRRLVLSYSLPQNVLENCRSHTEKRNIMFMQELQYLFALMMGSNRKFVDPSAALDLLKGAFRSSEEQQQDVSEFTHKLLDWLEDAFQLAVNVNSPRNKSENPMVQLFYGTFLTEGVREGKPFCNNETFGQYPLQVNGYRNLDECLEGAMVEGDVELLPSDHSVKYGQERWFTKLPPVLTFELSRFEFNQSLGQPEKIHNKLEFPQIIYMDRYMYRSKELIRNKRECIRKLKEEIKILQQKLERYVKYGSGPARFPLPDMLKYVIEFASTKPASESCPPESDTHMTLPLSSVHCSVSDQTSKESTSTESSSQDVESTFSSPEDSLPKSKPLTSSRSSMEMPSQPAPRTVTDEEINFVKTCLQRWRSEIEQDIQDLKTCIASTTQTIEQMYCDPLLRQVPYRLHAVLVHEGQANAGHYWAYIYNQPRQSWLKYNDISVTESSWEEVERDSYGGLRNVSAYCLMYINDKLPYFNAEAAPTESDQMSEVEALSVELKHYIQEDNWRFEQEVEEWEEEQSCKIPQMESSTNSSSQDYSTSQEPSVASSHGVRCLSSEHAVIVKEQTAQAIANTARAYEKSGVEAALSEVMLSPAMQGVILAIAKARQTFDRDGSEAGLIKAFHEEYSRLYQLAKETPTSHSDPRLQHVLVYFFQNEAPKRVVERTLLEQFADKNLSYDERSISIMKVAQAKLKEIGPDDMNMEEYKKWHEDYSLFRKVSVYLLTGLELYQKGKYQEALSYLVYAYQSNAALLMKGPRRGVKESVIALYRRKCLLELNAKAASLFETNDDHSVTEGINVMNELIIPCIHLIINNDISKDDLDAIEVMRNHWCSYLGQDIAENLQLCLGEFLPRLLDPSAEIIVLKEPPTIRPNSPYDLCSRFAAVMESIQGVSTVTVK
How it was run: as §1

Measured: log2 ratio of Biotin-Ahx-Ub-VS probe labelling

C[C@@H](NC(=O)CCl)c1cccc(C#N)c1
inactive: USP19 -0.157 | USP24 -0.254 | USP25 -0.569 | USP28 -0.723
